In the library only some 2.2% were active in any assay of this set; here they are far more common.
aSyn 5UTR inh: 5' untranslated region of α-synuclein, MLPCN primary screen; inhibition, % (tested at 7.5 µM); alpha-synuclein 5'UTR reporter, inhibitor activity; AID 1813; actives 0.82% (n = 300,000); in the data active = inhibition above about 60%;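 note: H4 neuroglioblastoma cells stably carrying SNCA 5'UTR luciferase fusion; 0% = DMSO wells and 100% = positive control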
Ba/F3 V617F tox: reduce viability of Ba/F3 cells dependent on JAK2V617F; Ba/F3 EpoR-JAK2V617F viability, ATP luminescence; inhibition, % at 5.6 µM; actives 1.1% (n = 220,000); AID 1446;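 active = inhibition above the campaign mean plus 3 SD over all tested compounds, cut at about 24% in these data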;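 note: cytokine-independent growth of Ba/F3 cells driven by EpoR plus mutant JAK2; 0% = DMSO-treated cells and 100% = JAK inhibitor I control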
BaF3 parental: parental Ba/F3 viability inhibition as JAK2V617F counter-screen; inhibition, % at 5.6 µM; actives 1.1% (n = 220,000); CellTiter-Glo ATP luminescence;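 active = inhibition above a per-campaign cutoff, the mean inhibition of all tested compounds plus 3 SD, cut at about 27% in these data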;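 note: 0% = DMSO wells and 100% = JAK Inhibitor I control wells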
IEC-6 cytotox: kills IEC-6 intestinal cells in KLF5 counter-screen; inhibition, % at 5 µM; IEC-6 cytotoxicity, luminescence viability; actives 0.78% (n = 290,000);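 note: 0% = plate median of test compound wells and 100% = cytotoxic reference compound wells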
KLF5 inhibitor: suppresses KLF5 promoter-driven expression. actives 0.23% (n = 290,000). inhibition, % at 5 µM. DLD-1 KLF5 promoter-luciferase reporter, luminescence;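 active = inhibition above a per-plate limit of that plate's mean compound inhibition plus 3 SD, cut at about 60% in these data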;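 note: 0% = DMSO wells and 100% = LY294002 at 200 µM; higher means less KLF5 promoter-driven luciferase light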
APP transl inh: APP translation inhibition | actives 0.82% (n = 190,000) | inhibition, % at 2 µM | SH-SY5Y APP 5'UTR-luciferase reporter, luminescence;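 active = inhibition above a set limit, derived from the sample mean plus 3 SD, cut at about 45% in these data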
IEC-6 tox confirm: confirmation of cytotoxic compounds in rat IEC-6 intestinal epithelial cells | shares compounds with IEC-6 cytotox | IEC-6 rat intestinal epithelial viability, luminescence | inhibition, % at 5 µM | actives 63% (n = 1,900) | AID 1907;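 note: 0% = vehicle and 100% = reference cytotoxic drug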
Active calls of the source: *; nt = no result given. Cut-off read from the data, not from the text of the source, unless noted: active = inhibition above about 22%; inactive = the rest.

SMILES	aSyn 5UTR inh	Ba/F3 V617F tox	BaF3 parental	IEC-6 cytotox	KLF5 inhibitor	APP transl inh	IEC-6 tox confirm
COc1ccc(Nc2nc(-c3sc(C)nc3C)cs2)c(OC)c1	-124	nt	nt	60*	12	nt	40*
N#Cc1cc(Nc2c(N)nc[nH]c2=O)c([N+](=O)[O-])cc1C#N	30	nt	nt	-3	-7	nt	nt
CC(C)(C)C(=O)NC(=S)NNC(=O)c1ccc(-c2ccccc2)cc1	67*	37*	36*	40*	57	67*	47*
COc1ccc(CCN2C(=O)C3C4CC(C5C(C(=O)N/N=C\c6ccc(Cl)cc6)=NOC45)C3C2=O)cc1OC (stereo not drawn)	14	-2	5	-6	-33	10	nt
CC(C)C(=O)c1cn(CC(=O)NCc2ccco2)c2ccccc12	-42	2	3	3	4	-13	nt
Cc1[nH]c2ccccc2c1C(C[N+](=O)[O-])c1ccco1 (stereo not drawn)	-1	2	7	-3	4	14	nt
O=C(Nc1nc2ccccc2[nH]1)C1CC1	-46	18	50*	33*	-10	-10	17
Cc1ccc2nc(N/C(=N/S(=O)(=O)c3ccc(F)cc3F)c3ccccc3)sc2c1	-108	2	7	22*	-58	-66	6
CCOC(=O)CN1C2=NCCCN2c2ccccc21	-10	-2	0	-1	-28	8	nt
NC(=O)c1ccc(SCC(=O)OCC(=O)NCc2ccco2)c([N+](=O)[O-])c1	-5	nt	nt	nt	nt	nt	nt
CC(C)(C)c1ccc(C2CC2C(=O)N/N=C\c2ccc[nH]2)cc1 (stereo not drawn)	44	100*	75*	58*	-39	80*	89*
CCOc1ccc(C(=O)c2ccncc2)cc1	-1	-4	1	1	-16	-9	nt
Cc1onc(C(=O)Nc2cccnc2Cl)c1[N+](=O)[O-]	9	-2	2	7	-35	-13	nt
Cc1ccc(NC(=O)C2CCN(S(=O)(=O)c3ccc(N4CCCC4=O)cc3)CC2)cc1Cl	-13	nt	nt	27*	-42	nt	13
Cc1ccc(Nc2cc(C)nn2-c2nc(C)cc(=O)[nH]2)cc1	28	100*	98*	101*	41	92*	101*
CCN(CC)CCC(=O)Nc1cccc2c1C(=O)c1ccccc1C2=O	-5	85*	68*	26*	23	nt	24*
CCCCCOc1ccc(Br)cc1/C(C)=N/NC1=NCCN1	88*	78*	73*	83*	38	94*	60*
COc1cc2ccccc2cc1C(=O)N/N=C/c1ccc2c(c1)OCO2	-163	nt	nt	37*	35	nt	25*
Nc1cc(=O)nc(SCC(=O)N2CCN(c3ccccc3)CC2)n1-c1ccc(F)cc1	-4	nt	nt	0	-61	nt	nt
CC(C)c1ccc(NC(=O)CCc2ccccc2)cc1	-389	nt	nt	29*	-64	nt	52*
CC(C)(C)c1ccc(Cn2c(=O)cnc3ccccc32)cc1	-37	nt	nt	24*	19	nt	8
CC(=O)Oc1ccc(N2C(=O)c3cccc4c([N+](=O)[O-])ccc(c34)C2=O)cc1	15	nt	nt	7	-42	nt	nt
Cc1nnc(N/N=C/c2cccc(OCc3ccc(Cl)c(Cl)c3)c2)n1N	-83	5	6	98*	-137	-36	4
CCNc1nc2c(c(=O)n(C)c(=O)n2C)n1Cc1ccc(Cl)cc1	-11	nt	nt	-3	1	nt	nt
CCC1=Nc2cc(C(=O)NCCCOC(C)C)ccc2Sc2ccccc21	-10	-2	5	1	-3	15	nt
SMILES	aSyn 5UTR inh	Ba/F3 V617F tox	BaF3 parental	IEC-6 cytotox	KLF5 inhibitor	APP transl inh	IEC-6 tox confirm
CC(=O)c1ccc(NC(=O)/C(=C\c2ccccc2)NC(=O)c2ccco2)cc1	-16	-5	0	-8	-29	-5	nt
Cc1ccc(NC(=S)NCCC2=CCCCC2)cc1	-137	7	12	8	-45	-95	nt
O=c1c(Cl)c(Cl)cnn1Cc1nnc(-c2ccccc2Br)o1	-66	16	-1	30*	-11	94*	22
FC(F)(F)c1cc(Oc2ccc(Cl)cc2)nc(-c2ccccn2)n1	9	-5	0	1	11	-1	nt
COc1ccc(-c2csc(-c3ccc(O)cc3)n2)cc1	-215	64*	47*	50*	-58	nt	44*
O=C(Nc1ccc(-c2nc3ncccc3o2)cc1)c1ccc([N+](=O)[O-])o1	100*	nt	nt	80*	14	nt	8
Cc1nc2ccccc2c(=O)n1/N=C/c1ccc([N+](=O)[O-])o1	-64	1	-5	0	-8	nt	nt
Cc1cccc(N2CCN(C(=O)CNC(=O)c3cccc([N+](=O)[O-])c3)CC2)c1C	0	nt	nt	-2	-11	nt	nt
